Laboratory results from the supplement of paper PMC7393113.
Structures can show the parent of a compound that is named as a salt. ± gives the standard deviation of the averaged measurements.

Test system: iBMDM (immortalised mouse bone-marrow-derived macrophages), LPS-stimulated
Experiment: mitochondrial superoxide (MitoSOX fluorescence) fold increase over unstimulated control; higher = more LPS-induced mitochondrial ROS (less inhibition)
Settings: inhibitor concentration: 500 nM, LPS: 100 ng/ml
Procedure, shortened: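 Immortalised mouse bone-marrow-derived macrophages were seeded in triplicate in black 96-well plates and moved to phenol-red-free 1% FCS/DMEM for 20 h. They were pretreated 30 min with kinase inhibitors (500 nM), loaded with 1 μM MitoSox for 10 min, then given LPS (100 ng/ml). Fluorescence (excitation/emission 510/580 nm, ClarioStar plate reader) was read every 60 min for 4 h. Mitochondrial superoxide is fold induction over untreated control macrophages, averaged over three replicates.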

Row | Structure (SMILES) | mitochondrial superoxide (time after LPS: 1 h) | mitochondrial superoxide (time after LPS: 2 h) | mitochondrial superoxide (time after LPS: 4 h)
1 | O=C(NC1CCNCC1)c1n[nH]cc1NC(=O)c1c(Cl)cccc1Cl | 1.13 ± 0.061 | 1.15 ± 0.041 | 1.3 ± 0.018
2 | COc1ccc(-c2ccc3ncc4c(c3c2)n(-c2ccc(N3CCNCC3)c(C(F)(F)F)c2)c(=O)n4C)cn1 | 1.1 ± 0.041 | 1.27 ± 0.078 | 1.49 ± 0.077
3 | CCCNC(=O)Nc1ccc(Oc2ncnc3cc(OC)c(OC)cc23)cc1Cl | 1.15 ± 0.055 | 1.21 ± 0.066 | 1.22 ± 0.024
4 | O=C(NCc1cccc(O)c1)Nc1nc(-c2ccncc2)cs1 | 1.36 ± 0.026 | 1.44 ± 0.015 | 1.64 ± 0.017
5 | CO[C@H]1C[C@@H]2CC[C@@H](C)[C@@](O)(O2)C(=O)C(=O)N2CCCC[C@H]2C(=O)O[C@H]([C@H](C)C[C@@H]2CC[C@@H](OC(=O)C(C)(CO)CO)[C@H](OC)C2)CC(=O)[C@H](C)/C=C(\C)[C@@H](O)[C@@H](OC)C(=O)[C@H](C)C[C@H](C)/C=C/C=C/C=C/1C | 1.55 ± 0.051 | 1.65 ± 0.098 | 1.75 ± 0.089
6 | CCCCCCCCc1ccc(CCC(N)(CO)CO)cc1 [Fingolimod (FTY720) HCl] | 1.15 ± 0.043 | 1.19 ± 0.071 | 1.31 ± 0.038
7 | CCN(CC)CCCC(C)Nc1nc(C)cc(Nc2ccc3nc(C)cc(N)c3c2)n1 (stereo not given) | 1.35 ± 0.041 | 1.53 ± 0.051 | 1.65 ± 0.15
8 | O=Nc1c(-c2c(O)[nH]c3cc(Br)ccc23)[nH]c2ccccc12 | 1.3 ± 0.081 | 1.43 ± 0.041 | 1.64 ± 0.067
9 | CC(C)CCN1c2nc(Nc3cc(F)c(O)c(F)c3)ncc2N(C)C(=O)C1C (stereo not given) | 1.14 ± 0.036 | 1.21 ± 0.047 | 1.321 ± 0.0097
10 | CN1CCC(CNc2ccc3ncc(-c4cccc(OC(F)(F)F)c4)n3n2)CC1 [SGI-1776 free base] | 1.13 ± 0.048 | 1.22 ± 0.052 | 1.33 ± 0.071
